Laboratory results: PubChem BioAssay AID651640 (Broad Institute, 2012)
Several values for one entry are separate records, joined by “and”; a condition that tells them apart may be missing. Identical values can stand only once. Among all 350,000 compounds or so, about 6,000 (1.7%) were called active. About 5% were inconclusive and are not listed. This is one part of a sample in which actives are shown more often than they occur. Unmarked numbers belong to inactive results. No stated cut-off is given here; in the data, active means CPE inhibition above about 20% (passing the limit was not always enough); inconclusive means no clear call, values can overlap the other calls; tested in BHK-21 cells.

Experiment: inhibitors of DENV2 cytopathic effect, primary screen, cell-based, plate reader, single concentration (AID 651640);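 further: 0% = median of neutral control wells and 100% = median of positive control wells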
Details: DENV2-infected cells, cytopathic effect rescue, at 9.99 µM, stronger effect = higher value

Compound	CPE inhibition
C[C@@H]1CN([C@H](C)CO)C(=O)Cc2cc(NC(=O)c3ccncc3)ccc2O[C@H]1CN(C)S(=O)(=O)c1cccs1	19.1%
C[C@@H](NC(=O)C[C@@H]1CC[C@@H](NC(=O)C2CCOCC2)[C@@H](CO)O1)c1ccccc1	11.3%
Cc1ccc(C)c(CN2CCC(CNC(=O)C3CCCN(c4ncnc5c4nc4n5CCCCC4)C3)CC2)c1 (stereo not drawn)	3.53%
CCCNC(=O)N1[C@H](CO)[C@@H]2c3ccccc3N(C(=O)C3CCOCC3)C[C@@H]21	9.68%
C[C@@H]1CN([C@H](C)CO)C(=O)c2cc(NC(=O)Nc3ccc(F)cc3)ccc2O[C@@H](C)CCCCO[C@@H]1CN(C)S(=O)(=O)c1cn(C)cn1	2.14%
CO[C@@H]1CN(C)C(=O)c2ccc(NC(=O)C3CC3)cc2OC[C@@H](C)N(CC2CCOCC2)C[C@H]1C	0.64%
C[C@H](CO)N1C[C@H](C)[C@@H](CN(C)Cc2ccc(C(F)(F)F)cc2)Oc2c(NC(=O)NC3CCCCC3)cccc2C1=O	37.7% (active)
CCN(CC)S(=O)(=O)c1ccc(C)c(NC(=O)COc2ccc(Br)cc2Cl)c1	52.1% (active)
COC(=O)CN1C(=O)[C@H]2[C@@H](/C=C/c3ccccc3)N3C(=O)CN(CC4CC4)C(=O)[C@@]3(Cc3ccccc3)[C@H]2C1=O	51% (active)
C[C@H](CO)N1C[C@H](C)[C@H](CN(C)C)Oc2ncc(/C=C/c3ccccc3)cc2C1=O	-2.89% and -2.09%
CO[C@@H]1CN(C)C(=O)c2cc(NC(=O)C3CCOCC3)ccc2OC[C@@H](C)NC[C@@H]1C	23.2% (active)
C[C@H](CO)N1C[C@H](C)[C@@H](CN(C)S(=O)(=O)c2cccs2)Oc2ccc(NC(=O)Nc3ccc(C(F)(F)F)cc3)cc2CC1=O	3.14%
C[C@@H]1CCCCO[C@@H](CN(C)CC2CCCCC2)[C@H](C)CN([C@H](C)CO)C(=O)c2cc(NC(=O)C3CCCCC3)ccc2O1	-14.3%
COc1ccccc1NC(=O)N[C@H]1C=C[C@H](CC(=O)N[C@@H](C)c2ccccc2)O[C@H]1CO	4.39%
C[C@H](CO)N1C[C@H](C)[C@@H](CN(C)S(=O)(=O)c2cccs2)OCc2ccccc2-c2ccccc2C1=O	0.48%
C[C@@H]1CCCCO[C@@H](CN(C)C(=O)CCC(F)(F)F)[C@@H](C)CN([C@H](C)CO)C(=O)c2cc(NC(=O)CCC(F)(F)F)ccc2O1	4.89%
C[C@H](CO)N1C[C@H](C)[C@H](CN(C)Cc2ccncc2)Oc2cc(-c3cncnc3)ccc2S1(=O)=O	-6.89%
COc1ccccc1C#Cc1ccc([C@@H]2[C@@H](CO)N(C(=O)C3CC3)[C@H]2C#N)cc1	1.77%
C[C@@H]1CN([C@@H](C)CO)C(=O)c2cccc(NS(=O)(=O)c3cccs3)c2O[C@@H]1CN(C)CC1CC1	30.5% (active)
CN(C)C(=O)[C@@H]1[C@@H](CO)[C@@H]2Cn3c(ccc(-c4ccccc4)c3=O)[C@@H]2N1CCC(F)(F)F	3.4%
C=C1C(=O)[C@]23C[C@H]1CCC2[C@@]1(C)C(C[C@@H]3O)[C@](C)(C(=O)O)CC[C@@H]1O (stereo partly drawn)	74.8% (active)

Compound	CPE inhibition
C[C@H](CO)N1C[C@H](C)[C@H](CN(C)Cc2ccc(-c3ccccc3)cc2)Oc2ccc(NC(=O)Nc3ccc(F)cc3)cc2CC1=O	33.6% (active)
COC(=O)[C@]12CCCCC=C1N(Cc1ccc3c(c1)OCO3)C(=O)[C@H](CC(=O)NCc1cccs1)C2	-4.45%
C[C@@H]1CN([C@@H](C)CO)C(=O)c2cccc(NC(=O)Nc3ccc(F)cc3)c2O[C@H]1CN(C)C(=O)Nc1ccc(F)cc1	14.7%
CCc1ccc(OC(C)C(=O)Nc2ccc(S(=O)(=O)Nc3cc(C)on3)cc2)cc1 (stereo not drawn)	2.4%
C[C@H]1CN([C@@H](C)CO)C(=O)Cc2cc(NC(=O)Cc3ccccc3)ccc2O[C@@H]1CN(C)Cc1ccc(Cl)c(Cl)c1	11.1%
O=C(CN1CCOCC1)N[C@@H]1CC[C@H](CCNS(=O)(=O)c2ccccc2F)O[C@H]1CO	28.5% (active)
CCCN1C[C@@H](C)[C@@H](OC)CN(C)C(=O)c2ccc(NS(C)(=O)=O)cc2OC[C@@H]1C	-1.47%
C/C=C/c1ccc([C@@H]2[C@@H](CO)N(CC3CCCC3)C23CN(S(=O)(=O)CC)C3)cc1	-5.75%
CCOC(=O)c1cccc(NC(=O)CN2C(=O)C3CC=CCC3C2=O)c1 (stereo not drawn)	76% (active)
CN(Cc1ccccc1F)C[C@H]1[C@@H](c2ccccc2)[C@@H](CO)N1S(C)(=O)=O	-1.35%
CN(C)CC#Cc1ccc([C@H]2[C@H]3CN(C(=O)c4cccc(F)c4)CC(=O)N3[C@H]2CO)cc1	0.131%
Cc1cc(C(=O)CCC(=O)NNC(=O)c2ccccc2O)c(C)s1	-2.6%
O=C(N[C@@H]1C=C[C@@H](CC(=O)N2CCOCC2)O[C@H]1CO)c1ccccn1	-8.41%
Cc1ccc(S(=O)(=O)N2C[C@@H](O)COC[C@@H]3O[C@@H](CC(=O)N[C@H]4CCN(Cc5ccccc5)C4)CC[C@H]32)cc1	-6.36%
COc1ccc(NC(=O)N(C)C[C@@H]2OCCCC[C@@H](C)Oc3ccc(NC(=O)NC4CCCCC4)cc3C(=O)N([C@H](C)CO)C[C@@H]2C)cc1	1.54% and 2.7%
C[C@H]1CN([C@@H](C)CO)C(=O)c2cccc(NC(=O)Nc3ccc(F)cc3)c2O[C@@H]1CN(C)C(=O)Nc1ccc2c(c1)OCO2	-3.44%
O=C(N[C@H](Cc1ccccc1)C(=O)N1CCCN(Cc2cccs2)CC1)[C@H]1O[C@@H](n2ccc(=O)[nH]c2=O)[C@H](O)[C@@H]1O	-10.6%
C[C@@H]1CN([C@H](C)CO)C(=O)Cc2cc(NC(=O)CCN3CCOCC3)ccc2O[C@H]1CN(C)CC1CC1	-0.438%
O=C(NCc1cc(C(F)(F)F)cc(C(F)(F)F)c1)C1CC(c2cccc(F)c2)=NO1 (stereo not drawn)	23.7% (active)
COc1cccc(NC(=O)CN(C)C(=O)Cc2ccc(Cl)cc2Cl)c1	-4.12%
CCO[C@@H]1OC(C(=O)NCc2nc3ccccc3[nH]2)=C[C@H](C2CCCCC2)[C@H]1CCCO	5.22%

Compound	CPE inhibition
COCCNC(=O)C[C@H]1CC[C@@H]2[C@H](COc3ccc(NC(=O)Nc4cccc(F)c4)cc3C(=O)N2C)O1	-0.175%
Cc1cc(C(=O)O)ccc1[N+](=O)[O-]	-17.9%
O=C(c1ccccc1)N1C[C@H]2[C@@H](c3ccccc31)[C@H](CO)N2Cc1ccccc1F	-4.2%
COCC(=O)N(C)C[C@H]1Oc2cc(C#CC(C)C)ccc2S(=O)(=O)N([C@H](C)CO)C[C@@H]1C	-1.85%
CCC(CO)Oc1cc(NC(=O)c2cccc(F)c2)c2ncn(C(C)C)c2c1 (stereo not drawn)	-10.5%
CO[C@@H]1CN(C)C(=O)c2cc(NC(=O)C3CC3)ccc2OC[C@@H](C)N(Cc2ccc(F)cc2)C[C@@H]1C	3.49%
N#C[C@H]1N[C@H](CO)[C@H]1c1ccc(-c2cccc(F)c2)cc1	3.16%
CN1CCN(C(=O)C[C@H]2CC[C@H]3[C@@H](COC[C@H](O)CN3CC3CCOCC3)O2)CC1	-5%
COc1ccc([C@H]2N[C@]3(CCCN(Cc4ccco4)C3=O)[C@H]3C(=O)N(C)C(=O)[C@@H]23)cc1	91.3% (active)
O=C(NC1CCCC1)[C@H]1[C@H](CO)[C@H]2Cn3c(cccc3=O)[C@H]2N1C(=O)NC1CCCC1	1.25%
C/C=C/c1ccc([C@@H]2[C@@H](CO)N(C(=O)c3ccccc3)C23CN(C(C)=O)C3)cc1	70.8% (active)
Cc1ccccc1S(=O)(=O)N1[C@H](C#N)[C@H](c2ccccc2)[C@H]1CO	9.21%
COc1ccc(-c2ccccc2[C@H]2[C@@H](C#N)N(C(=O)C3CCC3)[C@@H]2CO)cc1	3.73%
CC(C)C#Cc1ccc2c(c1)O[C@@H](CN(C)Cc1ccncc1)[C@@H](C)CN([C@@H](C)CO)S2(=O)=O	-4.86%
CC(C)NC(=O)Nc1cccc2c1O[C@@H](CN(C)Cc1ccc(C(=O)O)cc1)[C@@H](C)CN([C@H](C)CO)C2=O	-5.2%
O=C(C[C@@H]1CC[C@@H]2[C@H](COC[C@H](O)CN2Cc2ccc(F)cc2)O1)NCc1ccncn1	19.2%
COC(=O)[C@]12CCCCC=C1N(Cc1cccc3ccccc13)C(=O)[C@H](CC(=O)N1CCOCC1)C2	99.4% (active)
CCC1(c2ccccc2)NC(=O)N(CC(=O)c2ccc3c(c2)OCO3)C1=O (stereo not drawn)	4.81%
CCN(CC)S(=O)(=O)c1ccc(Cl)c(NC(=O)c2ccncc2)c1	2.11%
CC(=O)N(C)C[C@H]1Oc2ncc(C#CC3(O)CCCC3)cc2C(=O)N([C@@H](C)CO)C[C@@H]1C	-10.8%
C[C@@H]1CN([C@@H](C)CO)C(=O)Cc2cc(NS(C)(=O)=O)ccc2O[C@H]1CN(C)C(=O)Nc1ccccc1	16.2%
